# Measurements taken from article PMC12529666, “Dysregulation of AGO2-miRNA dynamics underlies the AGO2-associated Lessel–Kreienkamp syndrome”.
# B1: GTATCCCG (ssRNA)
# RNA 1: GAGUUCUACAGUCCGACGAUCCCAACGUAUCCCGCACCUGGAAUUCUCGGGUGCCAA
# RNA 2: UGGAGUGUGACAAUGGUGUUUG
# DNA 1: GATCGTCGGACTGTAGAACTC
# DNA 2: TTGGCACCCGAGAATTCCA
# modifications: constant regions annealed to DNA blockers; guide miR-122 5' phosphate
# B2: GCACTTTG (ssRNA)
# RNA 1: GAGUUCUACAGUCCGACGAUCCCAACGCACUUUGCACCUGGAAUUCUCGGGUGCCAA
# RNA 2: UGGAGUGUGACAAUGGUGUUUG
# DNA 1: GATCGTCGGACTGTAGAACTC
# DNA 2: TTGGCACCCGAGAATTCCA
# modifications: constant regions annealed to DNA blockers; guide miR-122 5' phosphate
# B3: GTGTTCTA (ssRNA)
# RNA 1: GAGUUCUACAGUCCGACGAUCCCAACGUGUUCUACACCUGGAAUUCUCGGGUGCCAA
# RNA 2: UGGAGUGUGACAAUGGUGUUUG
# DNA 1: GATCGTCGGACTGTAGAACTC
# DNA 2: TTGGCACCCGAGAATTCCA
# modifications: constant regions annealed to DNA blockers; guide miR-122 5' phosphate
# B4: ATGCCTCG (ssRNA)
# RNA 1: GAGUUCUACAGUCCGACGAUCCCAACAUGCCUCGCACCUGGAAUUCUCGGGUGCCAA
# RNA 2: UGGAGUGUGACAAUGGUGUUUG
# DNA 1: GATCGTCGGACTGTAGAACTC
# DNA 2: TTGGCACCCGAGAATTCCA
# modifications: constant regions annealed to DNA blockers; guide miR-122 5' phosphate
# B5: GTATTTTG (ssRNA)
# RNA 1: GAGUUCUACAGUCCGACGAUCCCAACGUAUUUUGCACCUGGAAUUCUCGGGUGCCAA
# RNA 2: UGGAGUGUGACAAUGGUGUUUG
# DNA 1: GATCGTCGGACTGTAGAACTC
# DNA 2: TTGGCACCCGAGAATTCCA
# modifications: constant regions annealed to DNA blockers; guide miR-122 5' phosphate
# B6: ATACCCCG (ssRNA)
# RNA 1: GAGUUCUACAGUCCGACGAUCCCAACAUACCCCGCACCUGGAAUUCUCGGGUGCCAA
# RNA 2: UGGAGUGUGACAAUGGUGUUUG
# DNA 1: GATCGTCGGACTGTAGAACTC
# DNA 2: TTGGCACCCGAGAATTCCA
# modifications: constant regions annealed to DNA blockers; guide miR-122 5' phosphate
# B7: ATACCTTG (ssRNA)
# RNA 1: GAGUUCUACAGUCCGACGAUCCCAACAUACCUUGCACCUGGAAUUCUCGGGUGCCAA
# RNA 2: UGGAGUGUGACAAUGGUGUUUG
# DNA 1: GATCGTCGGACTGTAGAACTC
# DNA 2: TTGGCACCCGAGAATTCCA
# modifications: constant regions annealed to DNA blockers; guide miR-122 5' phosphate
# B8: GTATTTCG (ssRNA)
# RNA 1: GAGUUCUACAGUCCGACGAUCCCAACGUAUUUCGCACCUGGAAUUCUCGGGUGCCAA
# RNA 2: UGGAGUGUGACAAUGGUGUUUG
# DNA 1: GATCGTCGGACTGTAGAACTC
# DNA 2: TTGGCACCCGAGAATTCCA
# modifications: constant regions annealed to DNA blockers; guide miR-122 5' phosphate
# B9: GTACCTTA (ssRNA)
# RNA 1: GAGUUCUACAGUCCGACGAUCCCAACGUACCUUACACCUGGAAUUCUCGGGUGCCAA
# RNA 2: UGGAGUGUGACAAUGGUGUUUG
# DNA 1: GATCGTCGGACTGTAGAACTC
# DNA 2: TTGGCACCCGAGAATTCCA
# modifications: constant regions annealed to DNA blockers; guide miR-122 5' phosphate
# B10: GCATCCTG (ssRNA)
# RNA 1: GAGUUCUACAGUCCGACGAUCCCAACGCAUCCUGCACCUGGAAUUCUCGGGUGCCAA
# RNA 2: UGGAGUGUGACAAUGGUGUUUG
# DNA 1: GATCGTCGGACTGTAGAACTC
# DNA 2: TTGGCACCCGAGAATTCCA
# modifications: constant regions annealed to DNA blockers; guide miR-122 5' phosphate
# B11: ATGCTCTG (ssRNA)
# RNA 1: GAGUUCUACAGUCCGACGAUCCCAACAUGCUCUGCACCUGGAAUUCUCGGGUGCCAA
# RNA 2: UGGAGUGUGACAAUGGUGUUUG
# DNA 1: GATCGTCGGACTGTAGAACTC
# DNA 2: TTGGCACCCGAGAATTCCA
# modifications: constant regions annealed to DNA blockers; guide miR-122 5' phosphate
# B12: GTACCCTG (ssRNA)
# RNA 1: GAGUUCUACAGUCCGACGAUCCCAACGUACCCUGCACCUGGAAUUCUCGGGUGCCAA
# RNA 2: UGGAGUGUGACAAUGGUGUUUG
# DNA 1: GATCGTCGGACTGTAGAACTC
# DNA 2: TTGGCACCCGAGAATTCCA
# modifications: constant regions annealed to DNA blockers; guide miR-122 5' phosphate
# B13: GTATCTTA (ssRNA)
# RNA 1: GAGUUCUACAGUCCGACGAUCCCAACGUAUCUUACACCUGGAAUUCUCGGGUGCCAA
# RNA 2: UGGAGUGUGACAAUGGUGUUUG
# DNA 1: GATCGTCGGACTGTAGAACTC
# DNA 2: TTGGCACCCGAGAATTCCA
# modifications: constant regions annealed to DNA blockers; guide miR-122 5' phosphate
# B14: ATATTTCG (ssRNA)
# RNA 1: GAGUUCUACAGUCCGACGAUCCCAACAUAUUUCGCACCUGGAAUUCUCGGGUGCCAA
# RNA 2: UGGAGUGUGACAAUGGUGUUUG
# DNA 1: GATCGTCGGACTGTAGAACTC
# DNA 2: TTGGCACCCGAGAATTCCA
# modifications: constant regions annealed to DNA blockers; guide miR-122 5' phosphate
# B15: GTGTTTCG (ssRNA)
# RNA 1: GAGUUCUACAGUCCGACGAUCCCAACGUGUUUCGCACCUGGAAUUCUCGGGUGCCAA
# RNA 2: UGGAGUGUGACAAUGGUGUUUG
# DNA 1: GATCGTCGGACTGTAGAACTC
# DNA 2: TTGGCACCCGAGAATTCCA
# modifications: constant regions annealed to DNA blockers; guide miR-122 5' phosphate
# B16: GTGTCCTG (ssRNA)
# RNA 1: GAGUUCUACAGUCCGACGAUCCCAACGUGUCCUGCACCUGGAAUUCUCGGGUGCCAA
# RNA 2: UGGAGUGUGACAAUGGUGUUUG
# DNA 1: GATCGTCGGACTGTAGAACTC
# DNA 2: TTGGCACCCGAGAATTCCA
# modifications: constant regions annealed to DNA blockers; guide miR-122 5' phosphate
# B17: GTGTCCCG (ssRNA)
# RNA 1: GAGUUCUACAGUCCGACGAUCCCAACGUGUCCCGCACCUGGAAUUCUCGGGUGCCAA
# RNA 2: UGGAGUGUGACAAUGGUGUUUG
# DNA 1: GATCGTCGGACTGTAGAACTC
# DNA 2: TTGGCACCCGAGAATTCCA
# modifications: constant regions annealed to DNA blockers; guide miR-122 5' phosphate
# B18: ACGTTTCG (ssRNA)
# RNA 1: GAGUUCUACAGUCCGACGAUCCCAACACGUUUCGCACCUGGAAUUCUCGGGUGCCAA
# RNA 2: UGGAGUGUGACAAUGGUGUUUG
# DNA 1: GATCGTCGGACTGTAGAACTC
# DNA 2: TTGGCACCCGAGAATTCCA
# modifications: constant regions annealed to DNA blockers; guide miR-122 5' phosphate
# B19: ACGCCCTG (ssRNA)
# RNA 1: GAGUUCUACAGUCCGACGAUCCCAACACGCCCUGCACCUGGAAUUCUCGGGUGCCAA
# RNA 2: UGGAGUGUGACAAUGGUGUUUG
# DNA 1: GATCGTCGGACTGTAGAACTC
# DNA 2: TTGGCACCCGAGAATTCCA
# modifications: constant regions annealed to DNA blockers; guide miR-122 5' phosphate
# B20: GCATTCTG (ssRNA)
# RNA 1: GAGUUCUACAGUCCGACGAUCCCAACGCAUUCUGCACCUGGAAUUCUCGGGUGCCAA
# RNA 2: UGGAGUGUGACAAUGGUGUUUG
# DNA 1: GATCGTCGGACTGTAGAACTC
# DNA 2: TTGGCACCCGAGAATTCCA
# modifications: constant regions annealed to DNA blockers; guide miR-122 5' phosphate
# B21: ATGTTCTG (ssRNA)
# RNA 1: GAGUUCUACAGUCCGACGAUCCCAACAUGUUCUGCACCUGGAAUUCUCGGGUGCCAA
# RNA 2: UGGAGUGUGACAAUGGUGUUUG
# DNA 1: GATCGTCGGACTGTAGAACTC
# DNA 2: TTGGCACCCGAGAATTCCA
# modifications: constant regions annealed to DNA blockers; guide miR-122 5' phosphate
# B22: GTATCTCG (ssRNA)
# RNA 1: GAGUUCUACAGUCCGACGAUCCCAACGUAUCUCGCACCUGGAAUUCUCGGGUGCCAA
# RNA 2: UGGAGUGUGACAAUGGUGUUUG
# DNA 1: GATCGTCGGACTGTAGAACTC
# DNA 2: TTGGCACCCGAGAATTCCA
# modifications: constant regions annealed to DNA blockers; guide miR-122 5' phosphate
# B23: ATACCTTA (ssRNA)
# RNA 1: GAGUUCUACAGUCCGACGAUCCCAACAUACCUUACACCUGGAAUUCUCGGGUGCCAA
# RNA 2: UGGAGUGUGACAAUGGUGUUUG
# DNA 1: GATCGTCGGACTGTAGAACTC
# DNA 2: TTGGCACCCGAGAATTCCA
# modifications: constant regions annealed to DNA blockers; guide miR-122 5' phosphate
# Biological target: AGO2 L192P (Homo sapiens, UniProt Q9UKV8 1-859, L192P;S387D;S824A;S828D;S831D;S834A)
# Assay: RNA Bind-n-Seq (nitrocellulose filter binding and sequencing); miR-122 guide loaded in AGO2; 60 min incubation; 30 mM Tris pH 8.0, 100 mM potassium acetate, 2 mM magnesium acetate, 0.5 mM TCEP, 0.005% NP-40, 0.01 mg/ml yeast tRNA; 3 nM AGO2-miR-122, 100 nM RNA library; 60; high values mean tight binding
# Details: protein: recombinant; tags: His6 (N-terminal, pFastBac HTA)
# Procedure, shortened: (§1)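 His-tagged AGO2 was expressed in Sf9 insect cells by baculovirus, loaded with a synthetic guide RNA, and purified by Ni-NTA and a biotinylated capture oligo. Bound RNA was extracted, reverse-transcribed, barcode-amplified and Illumina-sequenced. Fold enrichment is each sequence's read fraction divided by its input-library read fraction.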
# Chain of AGO2 L192P (Q9UKV8 whole entry L192P/S387D/S824A/S828D/S831D/S834A): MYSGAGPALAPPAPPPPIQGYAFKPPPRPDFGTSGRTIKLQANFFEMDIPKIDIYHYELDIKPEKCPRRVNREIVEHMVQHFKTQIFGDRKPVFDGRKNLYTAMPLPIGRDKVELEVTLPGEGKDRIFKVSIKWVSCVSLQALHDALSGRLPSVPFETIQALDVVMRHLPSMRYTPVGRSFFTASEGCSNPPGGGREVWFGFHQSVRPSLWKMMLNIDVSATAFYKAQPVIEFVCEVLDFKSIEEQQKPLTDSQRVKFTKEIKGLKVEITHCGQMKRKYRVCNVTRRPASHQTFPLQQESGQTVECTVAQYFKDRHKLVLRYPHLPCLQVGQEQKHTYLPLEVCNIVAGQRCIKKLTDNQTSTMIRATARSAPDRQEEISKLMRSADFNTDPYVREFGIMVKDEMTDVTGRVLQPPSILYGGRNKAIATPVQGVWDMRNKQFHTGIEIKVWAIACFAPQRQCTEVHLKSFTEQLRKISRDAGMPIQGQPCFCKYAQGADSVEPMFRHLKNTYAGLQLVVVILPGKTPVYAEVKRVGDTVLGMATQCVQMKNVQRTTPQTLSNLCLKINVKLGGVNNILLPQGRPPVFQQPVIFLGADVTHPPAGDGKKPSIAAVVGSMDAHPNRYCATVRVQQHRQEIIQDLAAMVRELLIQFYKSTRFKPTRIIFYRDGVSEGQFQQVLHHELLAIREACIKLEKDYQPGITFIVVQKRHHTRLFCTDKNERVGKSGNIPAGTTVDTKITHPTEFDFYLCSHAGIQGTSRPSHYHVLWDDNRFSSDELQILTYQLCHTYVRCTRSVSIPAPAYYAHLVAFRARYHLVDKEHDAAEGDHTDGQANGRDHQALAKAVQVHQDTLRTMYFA
row,Binder,binding signal
1,B1,0.354 fold enrichment over input
2,B2,0.325 fold enrichment over input
3,B3,0.435 fold enrichment over input
4,B4,0.34 fold enrichment over input
5,B5,0.384 fold enrichment over input
6,B6,0.382 fold enrichment over input
7,B7,0.418 fold enrichment over input
8,B8,0.381 fold enrichment over input
9,B9,0.445 fold enrichment over input
10,B10,0.336 fold enrichment over input
11,B11,0.376 fold enrichment over input
12,B12,0.344 fold enrichment over input
13,B13,0.457 fold enrichment over input
14,B14,0.414 fold enrichment over input
15,B15,0.36 fold enrichment over input
16,B16,0.335 fold enrichment over input
17,B17,0.344 fold enrichment over input
18,B18,0.338 fold enrichment over input
19,B19,0.4 fold enrichment over input
20,B20,0.359 fold enrichment over input
21,B21,0.362 fold enrichment over input
22,B22,0.333 fold enrichment over input
23,B23,0.475 fold enrichment over input

# Biological target: AGO2 A367P (Homo sapiens, UniProt Q9UKV8 1-859, A367P;S387D;S824A;S828D;S831D;S834A)
# Assay: as above
# Details: protein: recombinant; tags: His6 (N-terminal, pFastBac HTA)
# Procedure, shortened: as §1
# Chain of AGO2 A367P (Q9UKV8 whole entry A367P/S387D/S824A/S828D/S831D/S834A): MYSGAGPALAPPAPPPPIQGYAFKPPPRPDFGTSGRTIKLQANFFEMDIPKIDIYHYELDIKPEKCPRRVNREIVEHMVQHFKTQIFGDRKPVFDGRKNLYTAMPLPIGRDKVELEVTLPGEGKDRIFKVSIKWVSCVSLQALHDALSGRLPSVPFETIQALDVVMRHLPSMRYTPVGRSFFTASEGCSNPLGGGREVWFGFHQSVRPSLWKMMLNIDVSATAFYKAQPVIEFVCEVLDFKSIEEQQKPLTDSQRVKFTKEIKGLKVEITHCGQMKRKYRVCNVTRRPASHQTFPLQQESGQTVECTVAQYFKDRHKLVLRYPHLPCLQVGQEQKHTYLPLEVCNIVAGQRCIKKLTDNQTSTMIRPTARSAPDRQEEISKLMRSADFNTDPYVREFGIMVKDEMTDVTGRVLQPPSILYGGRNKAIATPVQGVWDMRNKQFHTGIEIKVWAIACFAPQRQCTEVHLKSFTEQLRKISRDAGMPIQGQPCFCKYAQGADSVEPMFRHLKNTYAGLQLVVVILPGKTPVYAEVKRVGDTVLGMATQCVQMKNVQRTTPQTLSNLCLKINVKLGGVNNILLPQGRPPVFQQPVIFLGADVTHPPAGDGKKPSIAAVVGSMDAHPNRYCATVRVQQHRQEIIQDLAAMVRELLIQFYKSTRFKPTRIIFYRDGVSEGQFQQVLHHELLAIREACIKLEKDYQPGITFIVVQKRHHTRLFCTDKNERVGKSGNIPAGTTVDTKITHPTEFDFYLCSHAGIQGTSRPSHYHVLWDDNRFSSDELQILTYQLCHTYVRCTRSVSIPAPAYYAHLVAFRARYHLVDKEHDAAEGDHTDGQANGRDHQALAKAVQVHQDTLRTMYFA
row,Binder,binding signal
1,B1,0.122 fold enrichment over input
2,B2,0.126 fold enrichment over input
3,B3,0.156 fold enrichment over input
4,B4,0.134 fold enrichment over input
5,B5,0.131 fold enrichment over input
6,B6,0.14 fold enrichment over input
7,B7,0.125 fold enrichment over input
8,B8,0.127 fold enrichment over input
9,B9,0.167 fold enrichment over input
10,B10,0.13 fold enrichment over input
11,B11,0.14 fold enrichment over input
12,B12,0.129 fold enrichment over input
13,B13,0.174 fold enrichment over input
14,B14,0.135 fold enrichment over input
15,B15,0.133 fold enrichment over input
16,B16,0.124 fold enrichment over input
17,B17,0.126 fold enrichment over input
18,B18,0.13 fold enrichment over input
19,B19,0.147 fold enrichment over input
20,B20,0.137 fold enrichment over input
21,B21,0.132 fold enrichment over input
22,B22,0.128 fold enrichment over input
23,B23,0.166 fold enrichment over input

# Biological target: AGO2 T357M (Homo sapiens, UniProt Q9UKV8 1-859, T357M;S387D;S824A;S828D;S831D;S834A)
# Assay: as above
# Details: protein: recombinant; tags: His6 (N-terminal, pFastBac HTA)
# Procedure, shortened: as §1
# Chain of AGO2 T357M (Q9UKV8 whole entry T357M/S387D/S824A/S828D/S831D/S834A): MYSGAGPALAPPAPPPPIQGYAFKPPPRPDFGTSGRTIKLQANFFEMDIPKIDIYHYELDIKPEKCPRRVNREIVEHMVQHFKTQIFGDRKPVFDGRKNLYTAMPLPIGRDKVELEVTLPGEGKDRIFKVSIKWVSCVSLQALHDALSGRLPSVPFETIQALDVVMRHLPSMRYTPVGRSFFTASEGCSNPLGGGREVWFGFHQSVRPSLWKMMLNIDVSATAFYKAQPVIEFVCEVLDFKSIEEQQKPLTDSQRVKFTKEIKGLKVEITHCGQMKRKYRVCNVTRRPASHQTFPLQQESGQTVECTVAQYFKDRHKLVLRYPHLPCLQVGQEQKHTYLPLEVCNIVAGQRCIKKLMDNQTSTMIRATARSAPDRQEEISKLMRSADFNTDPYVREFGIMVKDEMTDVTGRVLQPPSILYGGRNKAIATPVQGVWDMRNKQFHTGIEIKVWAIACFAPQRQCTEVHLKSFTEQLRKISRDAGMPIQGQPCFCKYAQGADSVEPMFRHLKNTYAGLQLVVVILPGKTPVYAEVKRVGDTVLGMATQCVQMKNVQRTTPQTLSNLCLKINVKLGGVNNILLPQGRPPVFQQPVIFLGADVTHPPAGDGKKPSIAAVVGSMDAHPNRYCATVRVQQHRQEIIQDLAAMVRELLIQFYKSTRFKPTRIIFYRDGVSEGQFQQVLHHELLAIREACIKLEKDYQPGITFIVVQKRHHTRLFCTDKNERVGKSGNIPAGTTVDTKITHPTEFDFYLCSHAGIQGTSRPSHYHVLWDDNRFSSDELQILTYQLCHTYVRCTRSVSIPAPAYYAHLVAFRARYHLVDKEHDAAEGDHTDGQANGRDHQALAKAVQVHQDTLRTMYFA
row,Binder,binding signal
1,B1,0.399 fold enrichment over input
2,B2,0.452 fold enrichment over input
3,B3,0.531 fold enrichment over input
4,B4,0.474 fold enrichment over input
5,B5,0.514 fold enrichment over input
6,B6,0.471 fold enrichment over input
7,B7,0.573 fold enrichment over input
8,B8,0.515 fold enrichment over input
9,B9,0.599 fold enrichment over input
10,B10,0.437 fold enrichment over input
11,B11,0.486 fold enrichment over input
12,B12,0.483 fold enrichment over input
13,B13,0.596 fold enrichment over input
14,B14,0.6 fold enrichment over input
15,B15,0.483 fold enrichment over input
16,B16,0.452 fold enrichment over input
17,B17,0.447 fold enrichment over input
18,B18,0.445 fold enrichment over input
19,B19,0.519 fold enrichment over input
20,B20,0.44 fold enrichment over input
21,B21,0.487 fold enrichment over input
22,B22,0.424 fold enrichment over input
23,B23,0.561 fold enrichment over input
